Drawing on the supplement of paper PMC10646978, this text covers NF-kB reporter, IRF reporter and viability score for 13 compounds.

± gives the standard deviation.

Common to all, as to settings: modulator concentration 10 µM
The subject of assay [1] is RAW-Dual (murine macrophage reporter line). Kind of assay: NF-kB reporter (SEAP) activity fold change vs agonist alone; higher = enhanced NF-kB activity. The gist of the method: (§1)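 RAW-Dual murine macrophage reporter cells were seeded at 50 000 per well in 384-well plates and pre-incubated 1 hour at 37 °C with compound pin-transferred to 10 μM final. After 1 hour, a PRR agonist was added and cells incubated overnight. Supernatant NF-κB (SEAP, QUANTI-Blue, 620 nm absorbance) and IRF (Lucia luciferase, QUANTI-Luc, luminescence) signals were divided by the mean agonist-only control on the same plate to give fold change. Two replicate plates were averaged, with errors by propagation.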

Assay [2] shares this test system. Kind of assay: IRF reporter (Lucia luciferase) activity fold change vs agonist alone; higher = enhanced IRF activity. Summed up: as §1
For assay [3] the test system is unchanged. Nature of the assay: viability score (confluency relative to resting cells, overnight) (fraction); higher = more viable, active = viable (0.7 or more). Summed up: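 Two confluency masks, generated with IncuCyte software over all imaged wells, were applied to IncuCyte images of RAW-Dual macrophages. The cells, in 384-well plates, had been exposed overnight to 10 μM final compound. The viability score is confluency as a fraction of resting cells, and a compound met the cutoff only with both masks above 70% of resting cells.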

Where [4] appears, read: agonist: CpG ODN 1826 0.5 ug/mL.

In the case of `Cc1ccc(C=CC(=O)O)cc1S(=O)(=O)NCCO`, the NF-kB reporter in assay [1] (setting [4]) stood at 1.04 ± 0.2; in assay [1] (agonist: LPS 0.1 ug/mL), 0.884 ± 0.075; in assay [1] (agonist: MPLA […]) it was 1.05 ± 0.095. The IRF reporter in assay [2] (agonist: 3'3'-cGAMP 10 ug/mL) came to 0.988 ± 0.077; in assay [2] (agonist: LPS 0.1 ug/mL), 1.16 ± 0.2; in assay [2] (agonist: MPLA […]) it was 0.979 ± 0.32. In addition, the viability score in assay [3] is 0.984 (active).

For the compound `COc1ccccc1N1CCN(CCCNc2cc(=O)n(C)c(=O)n2C)CC1.Cl`, the NF-kB reporter in assay [1] (setting [4]) stood at 1.2 ± 0.3; in assay [1] (agonist: LPS 0.1 ug/mL), 1.08 ± 0.34; in assay [1] (agonist: MPLA […]), 0.954 ± 0.085. In addition, the values for the IRF reporter in assay [2] (agonist: 3'3'-cGAMP 10 ug/mL), in assay [2] (agonist: LPS 0.1 ug/mL) and in assay [2] (agonist: MPLA […]) were 0.959 ± 0.029, 1.21 ± 0.4 and 1.12 ± 0.092, respectively. Moreover, the viability score in assay [3] is 0.996 (active).

In the case of `Cc1cc(OC2CCN(C(=O)c3csc(C)n3)CC2)nc(C)n1`, the NF-kB reporter stood at 1.01 ± 0.051 in assay [1] (setting [4]), 1.11 ± 0.095 in assay [1] (agonist: LPS 0.1 ug/mL) and 0.923 ± 0.068 in assay [1] (agonist: MPLA […]). For the same compound, the values for the IRF reporter in assay [2] (agonist: 3'3'-cGAMP 10 ug/mL), in assay [2] (agonist: LPS 0.1 ug/mL) and in assay [2] (agonist: MPLA […]) were 0.954 ± 0.088, 1.23 ± 0.12 and 1.15 ± 0.23, respectively. Besides, in assay [3], the viability score was 1.01 (active).

Regarding `Cc1ccnc2c1NC(=O)c1cccnc1N2C1CC1`, the NF-kB reporter was 1.19 ± 0.26 in assay [1] (setting [4]), 1.2 ± 0.3 in assay [1] (agonist: LPS 0.1 ug/mL) and 0.967 ± 0.067 in assay [1] (agonist: MPLA […]). Also, the results for the IRF reporter in assay [2] (agonist: 3'3'-cGAMP 10 ug/mL), in assay [2] (agonist: LPS 0.1 ug/mL) and in assay [2] (agonist: MPLA […]) were 0.88 ± 0.035, 1.34 ± 0.36 and 1.29 ± 0.097, respectively. Besides, in assay [3], the viability score is 0.994 (active).

Regarding `O=C(Nc1ccc(F)cc1)c1ccccc1Br`, the NF-kB reporter in assay [1] (setting [4]) came out at 1.06 ± 0.092; in assay [1] (agonist: LPS 0.1 ug/mL) it was 1.06 ± 0.069; in assay [1] (agonist: MPLA […]), 1 ± 0.065. Also, the results for the IRF reporter in assay [2] (agonist: 3'3'-cGAMP 10 ug/mL), in assay [2] (agonist: LPS 0.1 ug/mL) and in assay [2] (agonist: MPLA […]) were 0.73 ± 0.055, 1.06 ± 0.065 and 1.04 ± 0.22, respectively. The viability score in assay [3] was 0.979 (active).

With `COc1ccccc1N1CCN(CC(O)COc2cccc3ccccc23)CC1.Cl.Cl` (stereo unspecified), the NF-kB reporter in assay [1] (setting [4]) turned out to be 0.595 ± 0.13; in assay [1] (agonist: LPS 0.1 ug/mL), 0.696 ± 0.13; in assay [1] (agonist: MPLA […]) it was 0.725 ± 0.048. For the same compound, the IRF reporter in assay [2] (agonist: 3'3'-cGAMP 10 ug/mL) was 0.654 ± 0.03; in assay [2] (agonist: LPS 0.1 ug/mL), 1.17 ± 0.34; in assay [2] (agonist: MPLA […]), 1.17 ± 0.22. In addition, the viability score in assay [3] was 0.97 (active).

Consider `COc1ccc2ccccc2c1C=C1SC(=S)N(CC(=O)O)C1=O`, for which the NF-kB reporter was 1.05 ± 0.081 in assay [1] (setting [4]), 1 ± 0.12 in assay [1] (agonist: LPS 0.1 ug/mL) and 1 ± 0.099 in assay [1] (agonist: MPLA […]). The IRF reporter was 0.988 ± 0.053 in assay [2] (agonist: 3'3'-cGAMP 10 ug/mL), 1.34 ± 0.27 in assay [2] (agonist: LPS 0.1 ug/mL) and 1.52 ± 0.4 in assay [2] (agonist: MPLA […]). For the same compound, in assay [3], the viability score is 1.04 (active).

As for `O=C1C(Cl)=C(N2CCCCC2)C(=O)N1c1cc(Cl)c(Cl)cc1Cl`, the NF-kB reporter amounted to 0.743 ± 0.063 in assay [1] (setting [4]), 0.737 ± 0.049 in assay [1] (agonist: LPS 0.1 ug/mL) and 0.857 ± 0.03 in assay [1] (agonist: MPLA […]). Further, the figures for the IRF reporter in assay [2] (agonist: 3'3'-cGAMP 10 ug/mL), in assay [2] (agonist: LPS 0.1 ug/mL) and in assay [2] (agonist: MPLA […]) were 0.352 ± 0.026, 1.07 ± 0.1 and 1.01 ± 0.15, respectively. Also, in assay [3], the viability score was 0.993 (active).

Regarding `COc1cccc(C2Nc3ccccc3-c3nnc(SC)nc3O2)c1OCC(=O)O` (stereo unspecified), the NF-kB reporter in assay [1] (setting [4]) was 0.989 ± 0.099; in assay [1] (agonist: LPS 0.1 ug/mL), 0.988 ± 0.054; in assay [1] (agonist: MPLA […]), 0.864 ± 0.082. The IRF reporter in assay [2] (agonist: 3'3'-cGAMP 10 ug/mL) is 1.03 ± 0.068; in assay [2] (agonist: LPS 0.1 ug/mL) it was 1.65 ± 0.11; in assay [2] (agonist: MPLA […]), 1.24 ± 0.076. In assay [3], the viability score was 1 (active).

As to `Cc1cc(OC2CN(C(=O)Cn3cnc4ccccc43)C2)cc(=O)n1C1CC1`, the NF-kB reporter worked out at 1.16 ± 0.11 in assay [1] (setting [4]), 1.09 ± 0.099 in assay [1] (agonist: LPS 0.1 ug/mL) and 0.97 ± 0.026 in assay [1] (agonist: MPLA […]). Also, the IRF reporter amounted to 1 ± 0.04 in assay [2] (agonist: 3'3'-cGAMP 10 ug/mL), 1.06 ± 0.06 in assay [2] (agonist: LPS 0.1 ug/mL) and 0.955 ± 0.092 in assay [2] (agonist: MPLA […]). Also, in assay [3], the viability score is 0.997 (active).

For the compound `CC(N)C12CC3CC(CC(C3)C1)C2` (stereo unspecified), the figures for the NF-kB reporter in assay [1] (setting [4]), in assay [1] (agonist: LPS 0.1 ug/mL) and in assay [1] (agonist: MPLA […]) were 0.979 ± 0.045, 0.933 ± 0.14 and 1.06 ± 0.058, respectively. For the same compound, the IRF reporter in assay [2] (agonist: 3'3'-cGAMP 10 ug/mL) was determined as 1.02 ± 0.056; in assay [2] (agonist: LPS 0.1 ug/mL), 1.12 ± 0.2; in assay [2] (agonist: MPLA […]) it was 1.24 ± 0.37. Also, the viability score in assay [3] is 1.01 (active).

Turning to `CC1CCc2c(N3CCC(O)CC3)c(F)cc3c(=O)c(C(=O)O)cn1c23` (stereo unspecified), the NF-kB reporter stood at 0.975 ± 0.091 in assay [1] (setting [4]), 0.889 ± 0.051 in assay [1] (agonist: LPS 0.1 ug/mL) and 0.992 ± 0.051 in assay [1] (agonist: MPLA […]). In addition, the IRF reporter in assay [2] (agonist: 3'3'-cGAMP 10 ug/mL) was determined as 1.03 ± 0.077; in assay [2] (agonist: LPS 0.1 ug/mL) it was 0.897 ± 0.046; in assay [2] (agonist: MPLA […]), 0.946 ± 0.11. Moreover, in assay [3], the viability score is 0.995 (active).

As for `C1CCC(N2NC2C2NN2C2CCCCC2)CC1` (stereo unspecified), the NF-kB reporter stood at 1.01 ± 0.22 in assay [1] (setting [4]), 1.03 ± 0.11 in assay [1] (agonist: LPS 0.1 ug/mL) and 0.964 ± 0.091 in assay [1] (agonist: MPLA […]). The IRF reporter is 0.938 ± 0.024 in assay [2] (agonist: 3'3'-cGAMP 10 ug/mL), 1.23 ± 0.19 in assay [2] (agonist: LPS 0.1 ug/mL) and 1.05 ± 0.11 in assay [2] (agonist: MPLA […]). The viability score in assay [3] is 1.01 (active).
